# Measurements from PubChem BioAssay.
# Active and inactive are the calls of the source.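 Rule for the calls, unless noted: active = thallium flux through the channel raised or lowered by more than 3 SD from vehicle-only wells, actives on both sides; inactive = the rest.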
# Assays:
# [1] = growth inhibition, single agents and combos, UWB1.289, cell-based, BGB or cisplatin combos, synergistic combos for chromothripsis tumors (AID 1671456; in the data active = inhibition above about 80%;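 note: cells exposed to compound for four days; 0% = vehicle DMSO and 100% = killing by high DMSO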); settings: UWB1.289 ovarian carcinoma cells, stronger effect = higher value
# [2] = growth inhibition, single agents and combos, LFS_MB_2R, cell-based, cisplatin combos, synergistic combos for chromothripsis tumors (AID 1671457; in the data active = inhibition above about 80%;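 note: cells exposed to compound for four days before readout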); settings: LFS_MB_2R medulloblastoma cells, stronger effect = higher value
# [3] = growth inhibition, MDA-MB-436, cell-based, BGB or cisplatin combos, synergistic combos for chromothripsis tumors (AID 1671458; call rule not given here;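 note: cells exposed for 96 hours; 0% = vehicle DMSO and 100% = killing by high DMSO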); settings: MDA-MB-436 breast carcinoma growth inhibition, drug combinations, stronger effect = higher value
# [4] = UWB1.289_BRCA1 ovarian cancer growth, cell-based, BGB or cisplatin combinations (AID 1671459; in the data active = inhibition above about 80%); settings: UWB1.289 BRCA1 ovarian carcinoma, drug combinations, stronger effect = higher value
# [5] = drug combination toxicity in non-malignant astrocytes – cell-based, BGB or cisplatin IC20 combos, cytotoxicity control for chromothriptic childhood tumor combination screen (AID 1671460; in the data active = inhibition above about 80%;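 note: cells exposed to compounds for 96 hours before viability readout; 0% = vehicle and 100% = killing control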); settings: Human astrocytes, viability inhibition, drug combinations, at 0.5 µM, stronger effect = higher value
# [6] = BT084 cell growth, single and combined drugs, ICGC_MB145, cisplatin and BGB IC40 combos (AID 1671461; in the data active = inhibition above about 80%;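 note: cells exposed to drugs for 96 hours; 0% = vehicle DMSO and 100% = high DMSO full killing control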); settings: BT084 medulloblastoma cells, drug combinations, stronger effect = higher value
# [7] = RCMB18 cell growth, single agent and combined, cisplatin and BGB IC40 combos (AID 1671462; in the data active = inhibition above about 80%;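 note: cells exposed to compound for four days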); settings: RCMB18 medulloblastoma cells, stronger effect = higher value
# [8] = CRL1545 cell growth, single agent and combined, cisplatin and BGB IC20 combos (AID 1671464; in the data active = inhibition above about 80%;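 note: cells exposed to compound for 96 hours before readout; 0% = vehicle DMSO and 100% = high DMSO killing control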); settings: CRL1545 osteosarcoma cells, stronger effect = higher value
# [9] = test system: F380Y; test: BK channel mutant inhibitors and activators – cell-based, U2OS BacMam, thallium flux, beta subunits, selectivity assay, profiling panel (AID 1259406); settings: U2OS BacMam BK variants, at 30 µM;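 note: initial slope of Thallos dye fluorescence rise after thallium is added; log ratio against the mean of 0.3% DMSO vehicle wells on the same plate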
# [10] = test system: F380Y/beta1; test: as above; settings: U2OS BacMam BK variants, at 30 µM
# [11] = measured here: combination with cisplatin, at 0.5 µM
smiles,measurement,setting,value
Nc1nc2c(ncn2COC(CO)CO)c(=O)[nH]1,inhibition,[1]; at 0.5 µM,8.41% (inactive)
same,inhibition,"[1]; measured here: inhibition with BGB combination, at 0.05 µM",-10.6%
same,inhibition,"[1]; measured here: inhibition with cisplatin combination, at 0.05 µM",1.36%
same,inhibition,[2]; at 0.5 µM,1.52% (inactive)
same,inhibition,[2]; [11],8.4%
same,inhibition,"[2]; measured here: combination with cisplatin, at 5 µM",102%
same,inhibition,[3]; at 0.5 µM,-1.05% (inactive)
same,inhibition,"[3]; measured here: BGB combination, at 0.5 µM",1.08%
same,inhibition,"[3]; measured here: BGB combination, at 5 µM",38.9%
same,inhibition,"[3]; measured here: cisplatin combination, at 0.5 µM",-7.9%
same,inhibition,"[3]; measured here: cisplatin combination, at 5 µM",51.5%
same,inhibition,"[4]; BGB combination, concentration series, at 5 µM",35.4%
same,inhibition,[4]; at 0.5 µM,7.28% (inactive)
same,inhibition,"[4]; cisplatin combination, concentration series, at 5 µM",66%
same,inhibition,[5],19.3% (inactive)
same,inhibition,[5]; measured here: combo with BGB IC20,14.4%
same,inhibition,[5]; measured here: combo with cisplatin IC20,21.1%
same,inhibition,[6]; at 0.5 µM,25.1% (inactive)
same,inhibition,"[6]; cisplatin combination, at 0.5 µM",43%
same,inhibition,"[6]; cisplatin combination, at 5 µM",103%
same,inhibition,"[6]; measured here: BGB IC40 combination 0.05 uM, at 0.05 µM",16.9%
same,inhibition,"[6]; single agent, at 5 µM",107%
same,inhibition,[7]; at 0.5 µM,15.7% (inactive)
same,inhibition,"[7]; cisplatin combo, at 5 µM",102%
same,inhibition,"[7]; measured here: BGB IC40 combination, at 0.05 µM",12.8%
same,inhibition,[7]; [11],27.1%
same,inhibition,"[7]; single agent, at 5 µM",88.8%
same,inhibition,[8]; at 0.5 µM,44.7% (inactive)
same,inhibition,"[8]; measured here: with BGB IC20 combination, at 0.5 µM",29.8%
same,inhibition,"[8]; measured here: with cisplatin IC20 combination, at 0.5 µM",52.1%
same,inhibition,"[8]; single agent, at 0.05 µM",3.9%
same,inhibition,"[8]; single agent, at 5 µM",93.9%
same,log fold change Tl+ flux,[9],-0.00258 (inactive)
same,log fold change Tl+ flux,[10],0.0388 (inactive)
CCCOc1ccc(C(=O)OCCN(CC)CC)cc1N,log fold change Tl+ flux,[9],0.0362 (inactive)
same,log fold change Tl+ flux,[10],-0.0262 (inactive)
CCOC(=O)O[C@]1(C(=O)OCCl)CC[C@H]2[C@@H]3CCC4=CC(=O)C=C[C@]4(C)[C@H]3[C@@H](O)C[C@@]21C,log fold change Tl+ flux,[9],-0.0169 (inactive)
same,log fold change Tl+ flux,[10],-0.0185 (inactive)
CCCc1nc(C)c2c(=O)[nH]c(-c3cc(S(=O)(=O)N4CCN(CC)CC4)ccc3OCC)nn12,log fold change Tl+ flux,[9],-0.00852 (inactive)
same,log fold change Tl+ flux,[10],0.00246 (inactive)
